Test results from PubChem BioAssay AID1117319 (Southern Research Institute, 2015).
Several values for one entry are separate records, joined by “and”; a condition that tells them apart may be missing. Identical values can stand only once. Out of some 260,000 compounds screened, about 1,500 (0.58%) were called active. Not shown: some 5% with an inconclusive outcome.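 The calls were made as follows: active = inhibition above a set limit at one or more doses, reproduced on every date tested; inconclusive = results disagree between test dates, or hit never tested in dose response; inactive = the rest.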 These entries were drawn from the full list. Potency and affinity values are given separately.

What follows are compounds tested against Virion infectivity factor (Human immunodeficiency virus type 1 group M subtype B (isolate BH10)) + Virion infectivity factor (Human immunodeficiency virus type 1 group M subtype B (isolate BRU/LAI)) + Virion infectivity factor (Human immunodeficiency virus type 1 group M subtype B (isolate PCV12)) + Virion infectivity factor (Human immunodeficiency virus type 1 group M subtype B (isolate HXB2)) + DNA dC->dU-editing enzyme APOBEC-3G (Homo sapiens) (UniProt P69720+P69721+P69722+P69723+Q9HC16) (assay: HIV-1 Vif–A3G interaction blockers – biochemical, TR-FRET, GST-Vif 1-94, biotin-A3G peptide, dose response retest, primary screen (AID 1117319;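 also: Vif residues 1-94 fused to GST binding biotinylated APOBEC3G peptide 110-148; 0% = full assay without inhibitor and 100% = GST in place of GST-Vif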)). Conditions: TR-FRET GST-Vif / biotin-A3G peptide binding; active compounds read high.
In the case of `O=C(COc1ccc2c(c1)CCC2)N1CCN(c2ccc(F)cc2)CC1`, the inhibition is reported as 4.96% (inactive).
With `Cc1cc(C)n(CC(O)COc2ccccc2[N+](=O)[O-])n1` (configuration not stated) the inhibition was 10.6% (inactive).
`N#CC1=C(N)Oc2c(oc(CO)cc2=O)C1c1cccs1` (configuration not stated) was tested, and the inhibition was 26.6% (inactive).
For `COc1ccc(C2C(C#N)=C(N)Oc3c2oc(CO)cc3=O)cc1` (configuration not stated), the inhibition was -2.28% (inactive).
In the case of `O=C(OCC(=O)N1CCc2ccccc21)c1ccccn1`, the inhibition is reported as -3.08% (inactive).
For `Cc1ccc(S(=O)(=O)N2CCOCC2)cc1C(=O)NC1CCCCC1`, the inhibition was 1.31% (inactive).
For `CCOC(=O)c1sc2nc(CC(=O)OC)nc(NCc3ccc(Cl)cc3)c2c1C`, the inhibition was -0.39% (inactive) and -4.73% (inactive).
`CCOC(=O)c1sc2nc(CC(=O)OC)nc(NCc3ccc(F)cc3)c2c1C` was tested, and the inhibition was -3.02% (inactive).
With `CC(Oc1cccc(Cl)c1)C(=O)NNC(=O)c1cccnc1` (configuration not stated) the inhibition was -4.59% (inactive).
For `COC(=O)c1ccc(C(=O)OC)c(=O)[nH]1`, the inhibition was 0.04% (inactive).
`COC(=O)c1ccc(N)cc1O` was tested, and the inhibition was -0.17% (inactive).
With `Cc1nc2nc(-c3ccccc3)[nH]n2c(=O)c1C` the inhibition was 21.8% (inactive).
For `Cn1c(=O)c2c(-c3ccccc3)n(Cc3ccccn3)cc2n(C)c1=O`, the inhibition was -0.87% (inactive).
`CC(=O)Nc1ccc(N2C(=O)CC(Sc3nc(C)cc(C)n3)C2=O)cc1` (configuration not stated) was tested, and the inhibition was 2.02% (inactive).
With `CN(C)S(=O)(=O)c1ccc(N2CCCC2)c(C(=O)Nc2ccc(N3CCOCC3)cc2)c1` the inhibition was -0.06% (inactive).
`CC(=O)NCCc1ccc(C(=O)COC(=O)c2cccn2C)cc1` was tested, and the inhibition was -0.53% (inactive).
`O=C(N/N=C/c1ccc(Cl)cc1Cl)C1CCN(c2ncc(C(F)(F)F)cc2Cl)CC1` was tested, and the inhibition was 0.03% (inactive).
With `COc1ccc(NC(=O)/C=C/c2cc(Br)ccc2OC)cc1` the inhibition was -0.44% (inactive).
In the case of `COc1cccc(/C=C/C(=O)c2ccc3c(c2)OCCO3)c1OC`, the inhibition is reported as -6.76% (inactive).
In the case of `COc1cccc(/C=C/C(=O)c2cccc([N+](=O)[O-])c2)c1OC`, the inhibition is reported as -0.4% (inactive).
For `COc1ccc(C(=O)/C=C/c2ccc(OC)cc2OC)c(O)c1`, the inhibition was -6.99% (inactive).
With `COc1ccc(/C=C/C(=O)c2ccccc2)c(OC)c1` the inhibition was 2.19% (inactive).
In the case of `CN(C)/C=C/C(=O)/C=C/c1ccc(Cl)cc1Cl`, the inhibition is reported as 0.37% (inactive).
For `COc1ccc(OC)c(/C=C/C(=O)c2ccc(Cl)cc2)c1`, the inhibition was -4.03% (inactive).
In the case of `NNC(=O)/C=C/c1ccc(Cl)cc1Cl`, the inhibition is reported as -9.79% (inactive).
`Cn1c(=O)c2c(nc(CN3CCN(Cc4ccccc4)CC3)n2Cc2ccc(F)cc2)n(C)c1=O` was tested, and the inhibition was 8.38% (inactive).
With `COc1cccc(CNC(=O)CCc2nc3cc(S(=O)(=O)N4CCOCC4)ccc3n2C)c1` the inhibition was -1.52% (inactive).
`COc1ccc(-c2nnc(SCC(=O)c3ccc[nH]3)o2)cc1` was tested, and the inhibition was 0.99% (inactive).
For `O=C(Oc1ccccc1-c1nnco1)c1ccc(Cl)cc1`, the inhibition was 5.13% (inactive).
For `COc1ccc(C=CC(=O)c2cc(O)ccc2O)cc1`, the inhibition was -0.99% (inactive).
In the case of `COc1ccc(/C=C/C(=O)c2ccc(OC)cc2OC)cc1`, the inhibition is reported as -1.1% (inactive).
`COc1ccccc1/C=C/C(=O)c1ccccc1` was tested, and the inhibition was 3.38% (inactive).
`COc1ccccc1C=CC(=O)C=Cc1ccccc1OC` was tested, and the inhibition was 7.01% (inactive).
For `Cc1nc(C(=O)N/N=C/c2[nH]ncc2Br)cs1`, the inhibition was 8.49% (inactive).
`COc1ccc(O)c(C(=O)c2cnn(S(=O)(=O)c3ccc(C)cc3)c2)c1` was tested, and the inhibition was 4.82% (inactive).
With `CC1(C)CN(c2ccccc2)N(Cc2ccc(F)cc2)C1=O` the inhibition was -1.71% (inactive).
With `NC(=O)C1(C(=O)O)OC1(c1ccc(Cl)cc1)c1ccccc1Cl` (configuration not stated) the inhibition was 5.1% (inactive).
For `COc1cc(NC(=O)c2ccc3c(SCC(=O)O)c4c(nc3c2)CCC4)cc(OC)c1OC`, the inhibition was 22.2% (inactive).
With `CCN(CC)CCCNC(=O)c1ccc2c(SCC(=O)O)c3c(nc2c1)CCC3` the inhibition was 27.5% (inactive).
For `CCOc1ccc(NC(=O)c2ccc3c(SCC(=O)O)c4c(nc3c2)CCCC4)cc1`, the inhibition was 2.98% (inactive).
`CC(C)CCNC(=O)c1ccc2c(SCC(=O)O)c3c(nc2c1)CCCC3` was tested, and the inhibition was 25.7% (inactive).
`CN1CCN(C(=O)c2ccc(CN3CCOCC3)cc2)CC1` was tested, and the inhibition was -3.34% (inactive).
In the case of `Cc1cc(NS(=O)(=O)c2ccc(NC(=O)CSc3nnc(-c4ccco4)n3C)cc2)nc(C)n1`, the inhibition is reported as 2.91% (inactive).
In the case of `O=C(Nc1ccccc1Cl)Nc1ccnn1C1CCN(C(=O)c2cscn2)CC1`, the inhibition is reported as 5.94% (inactive).
With `C=CCn1c(SCC(=O)NC2CC2)nc2ccccc2c1=O` the inhibition was 1.47% (inactive).
`O=C(/C=C/Nc1ccc(Oc2ccccc2)cc1)c1ccco1` was tested, and the inhibition was 12.6% (inactive).
In the case of `O=C(/C=C/Nc1ccc(F)cc1)c1ccco1`, the inhibition is reported as 10.5% (inactive).
